Several values for one entry are separate records, joined by “and”; a condition that tells them apart may be missing. Identical values can stand only once. Inconclusive results are not listed. A call without a number means that no potency is given here. The source holds several records for some structures; these can differ, active in one and inactive in another. Activity calls are given as the source filed them. Calls come from the whole dose curve; as a rule, active = well fitted cell-killing curve with a large enough effect in the repeat runs; inconclusive = weak or mixed curves, or effect the other way; inactive = flat fitted curve, though single readings scatter.
Potency is the fitted concentration of half-maximal effect.

This experiment in a line: qHTS RealTime-Glo MT Cell Viability Assay in HEK293 cells - 8 hour (AID 1224887). Note: nearly all actives have a fitted effect of over 50% in size. Conditions: RealTime-Glo luminescence; series mostly up to 76.8 µM. An excerpt:
U.S. Tox21 Program National Center for Advancing Translational Sciences [NCATS] NIH Chemical Genomics Center [NCGC] U.S. Environmental Protection Agency [EPA] National Institutes of Environmental Health Sciences [NIEHS] National Toxicology Program [NTP] U.S. Food and Drug Administration [FDA] Tox21 Assay Overview: Measure of cell viability is critical in the cell-base assay. Analysis of cell viability is necessary for the characterization of cell responses to cytotoxic drugs and environmental stress. A RealTime-Glo MT Cell Viability Assay to monitor cell viability in real time of continues cell culture during 40 hours of compound treatment was used to screen Tox21 10K library compounds in Hek293 cells. The RealTime-Glo MT Cell Viability Assay is a nonlytic, homogeneous, bioluminescent method to measure cell viability in real time using a simple, plate-based method. The assay involves adding NanoLuc luciferase and a cell-permeant prosubstrate to cells in culture. Viable cells reduce the proprietary prosubstrate to generate a substrate for NanoLuc luciferase. This substrate diffuses from cells into the surrounding culture medium, where it is rapidly used by the NanoLuc Enzyme to produce a luminescent signal. The signal correlates with the number of viable cells, making the assay well suited for cytotoxicity studies.
Tox21 Assay Protocol Summary: The mixture of Hek293 cell suspension and reagents were dispensed at 600cells/6 ul/well in 1536-well tissue culture treated black solid bottom plates using a Multidrop dispenser. After the assay plates were incubated at a 37 C/5% CO2 incubator for 5 hours, 23 nL of compounds dissolved in DMSO, positive and negative controls was transferred to the assay plate by a pintool work station. The plates were incubated at 37 C for 40 hours. The luminescence intensity were measured at 0h, 8h, 16h, 24h, 32h and 40h time points using ViewLux plate reader during compound treatment.
A general note: Quantitative high-throughput screening tests each substance at several concentrations.
For the molecule `CC/C(=C(/CC)c1ccc(O)cc1)c1ccc(O)cc1`, the Potency is 15.4 µM (active).

For the molecule `O=C(O)c1ccc(O)cc1`, the Potency result was “inactive”.

`OC[C@@H](O)[C@@H](O[C@@H]1O[C@H](CO)[C@H](O)[C@H](O)[C@H]1O)[C@H](O)[C@@H](O)CO`: the Potency entry was “inactive”.

Regarding `Nc1cc([N+](=O)[O-])ccc1C(=O)O`, the Potency entry is “inactive”.

As for `NC[C@H](O)c1ccc(O)c(O)c1`, the Potency result is “inactive”.

Regarding `CCCCCCC(C)O` (stereo not given), the Potency entry was “inactive”.

On to `Brc1nc2ccccc2s1`, for which the Potency entry is “inactive”.

Take `COCCOCCOCCO`: the Potency result is “inactive”.

Regarding `O=C1OC2(c3ccccc31)c1cc(I)c(O)c(I)c1Oc1c2cc(I)c(O)c1I`, the Potency was 49.1 µM (active) and inactive.

`C=C1C[C@H]2[C@@H]3C=C(C)C4=CC(=O)CC[C@]4(C)[C@H]3CC[C@]2(C)[C@@]1(OC(C)=O)C(C)=O`: the Potency result was “inactive”.

Turning to `NCCOCCO`, the Potency entry was “inactive”.

Turning to `FC(F)(F)C(Cl)Br` (stereo not given), the Potency entry is “inactive”.

On to `Nc1ccc2c(O)cc(S(=O)(=O)O)cc2c1`, for which the Potency result was “inactive”.

As to `O=[Se](O)O`, the Potency result was “inactive”.

Take `C[C@]12CC[C@@H]3c4ccc(O)cc4CC[C@H]3[C@@H]1CC[C@H]2O`: the Potency result is “inactive”.

In the case of `CN(C)/N=N/c1nc[nH]c1C(N)=O`, the Potency result was “inactive”.

Regarding `Nc1ccc2c(c1)C(=O)c1ccccc1C2=O`, the Potency result is “inactive”.

For the molecule `CC(=O)OC(C)C`, the Potency result was “inactive”.

For `CCCCCCCCCCCCCO`, the Potency result was “inactive”.

Take `C/C=C/C(=O)N(CC)c1ccccc1C`: the Potency result was “inactive”.

For the molecule `NCCN`, the Potency entry is “inactive”.

Consider `CN(C)CCCN1c2ccccc2Sc2ccc(Cl)cc21`, for which the Potency was 30.9 µM (active).

On to `Nc1cc(Cl)c(N)c(Cl)c1`, for which the Potency entry was “inactive”.

Turning to `CC1(C)O[C@@H]2C[C@H]3[C@@H]4C[C@H](F)C5=CC(=O)C=C[C@]5(C)[C@@]4(F)[C@@H](O)C[C@]3(C)[C@]2(C(=O)CO)O1`, the Potency result was “inactive”.

In the case of `CCO[Si](CCCNC(N)=O)(OCC)OCC`, the Potency result was “inactive”.

Consider `C=C[C@H]1CN2CC[C@H]1C[C@@H]2[C@@H](O)c1ccnc2ccc(OC)cc12`, for which the Potency is 42.9 µM (active) and inactive.

Regarding `Cc1cccc(Nc2ccccc2C(=O)O)c1C`, the Potency result is “inactive”.

With `CC1(C)OC(=O)NC1=O`, the Potency result is “inactive”.

Take `CC(=O)[C@@]1(O)CC[C@H]2[C@@H]3C[C@H](C)C4=CC(=O)C=C[C@]4(C)[C@@]3(F)[C@@H](O)C[C@@]21C`: the Potency result was “inactive”.

On to `CNC[C@H](O)c1ccc(O)c(O)c1`, for which the Potency entry was “inactive”.

On to `CC(=O)[C@H]1CC[C@H]2[C@@H]3CC=C4C[C@@H](O)CC[C@]4(C)[C@H]3CC[C@]12C`, for which the Potency result was “inactive”.

Take `CN1CCOCC1`: the Potency entry is “inactive”.

With `O=C(O)CCCCCCCCCCCC(=O)O`, the Potency result was “inactive”.

As to `C=CCNCC=C`, the Potency result was “inactive”.

With `NCCS(=O)(=O)O`, the Potency result is “inactive”.

For `C=C[C@H]1CN2CC[C@H]1C[C@H]2[C@H](O)c1ccnc2ccc(OC)cc12`, the Potency result is “inactive”.

On to `Cc1ccc(C)c(O)c1`, for which the Potency entry is “inactive”.

For `C=CCOC(=O)C(=C)C`, the Potency entry was “inactive”.

For the molecule `OC[C@H]1O[C@@H]2O[C@H]3[C@H](O)[C@@H](O)[C@@H](O[C@H]4[C@H](O)[C@@H](O)[C@@H](O[C@H]5[C@H](O)[C@@H](O)[C@@H](O[C@H]6[C@H](O)[C@@H](O)[C@@H](O[C@H]7[C@H](O)[C@@H](O)[C@@H](O[C@H]1[C@H](O)[C@H]2O)O[C@@H]7CO)O[C@@H]6CO)O[C@@H]5CO)O[C@@H]4CO)O[C@@H]3CO`, the Potency entry is “inactive”.

Turning to `Nc1ccc(N)c(Cl)c1`, the Potency is 21.8 µM (active) and 43.6 µM (active).

(Values after PubChem BioAssay (Tox21).)
